Assay [1] concerns the target Glutathione peroxidase 1 (Homo sapiens) (UniProt P07203). Description: Primary qHTS Assay for Inhibitors of Recombinant Selenoprotein Glutathione Peroxidase 1 (GPX1) (AID 1845191). Note: nearly all actives have a fitted effect of over 65% in size. Put shortly: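 GR-coupled assay: compounds preincubated 30 min at room temperature with GPX1, then reaction started with CHP; final 10 nM GPX1, 1 mM GSH, 0.5 mM CHP, 0.5 mM NADPH, 100 nM GR, 0.01% BSA, pH 7.5 Tris buffer. NADPH fluorescence (340/450 nm) read at 0 and 15 min.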
A general note: In qHTS, concentration-response curves come from the screen itself.

The target of assay [2] is Phospholipid hydroperoxide glutathione peroxidase GPX4 (Homo sapiens) (UniProt P36969). Description: Primary qHTS Assay for Inhibitors of Recombinant Selenoprotein Glutathione Peroxidase 4 (GPX4) (AID 1845192). Note: nearly all actives have a fitted effect of over 65% in size. Note: potency is the fitted concentration of half-maximal effect. Put shortly: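 GR-coupled assay: recombinant GPX4 preincubated 30 min with compound at room temperature; final 200 nM GPX4, 1 mM GSH, 0.5 mM cumene hydroperoxide, 0.5 mM NADPH, 100 nM GR, 0.01% BSA, pH 7.5 Tris. NADPH fluorescence (340/450 nm) read at 0 and 15 min.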
Sequence of Phospholipid hydroperoxide glutathione peroxidase GPX4 (Homo sapiens) (P36969 whole entry, looked up): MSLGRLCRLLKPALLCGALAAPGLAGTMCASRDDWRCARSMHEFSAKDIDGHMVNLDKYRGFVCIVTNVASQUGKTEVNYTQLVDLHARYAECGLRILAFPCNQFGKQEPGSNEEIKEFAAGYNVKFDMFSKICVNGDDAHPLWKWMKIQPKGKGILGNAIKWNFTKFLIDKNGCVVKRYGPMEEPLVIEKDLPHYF

Assay [3] in a line: Quantitative High-Throughput drug screen in 47 multiple myeloma cell lines against the NCATS MIPE library collection: AMO1_DSMZ cell viability assay (AID 1918927; note: nearly all actives have a fitted effect of over 30% in size; note: potency is the fitted concentration of half-maximal effect). Put shortly: (§1)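 Luminescent ATP measurement with CellTiter-Glo gives viability, scaled between DMSO-only wells (100%) and media-only wells (0%). Cells, 500 per well, faced library compounds for 48 hours at 37C.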
The nature of assay [4]: Quantitative High-Throughput drug screen in 47 multiple myeloma cell lines against the NCATS MIPE library collection: ARD_JJKsccE7 cell viability assay (AID 1918929; note: potency is the fitted concentration of half-maximal effect). Put shortly:
as §1

A short description of assay [5]: Quantitative High-Throughput drug screen in 47 multiple myeloma cell lines against the NCATS MIPE library collection: Karpas620_DSMZ cell viability assay (AID 1918959). Note: nearly all actives have a fitted effect of over 30% in size. Note: potency is the fitted concentration of half-maximal effect. Put shortly:
(§2)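 Inhibition of cell viability is measured here. Each line was plated at 500 cells per well, treated with MIPE 4.0 drugs, kept 48 hours at 37C, then assayed for ATP content by CellTiter-Glo luminescence.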

A short description of assay [6]: Quantitative High-Throughput drug screen in 47 multiple myeloma cell lines against the NCATS MIPE library collection: KMM1_JCRB cell viability assay (AID 1918960). Note: nearly all actives have a fitted effect of over 30% in size. Note: potency is the fitted concentration of half-maximal effect. Summed up: (§3)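 ATP readout (CellTiter-Glo), 48 h drug incubation, 37 °C/5% CO2, 500 cells per well; normalisation to DMSO (100%) and media-only (0%) controls.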
Assay [7] is described as follows: Quantitative High-Throughput drug screen in 47 multiple myeloma cell lines against the NCATS MIPE library collection: FR4_PLB cell viability assay (AID 1918924; note: nearly all actives have a fitted effect of over 35% in size; note: potency is the fitted concentration of half-maximal effect). Summed up:
as §2

Assay [8] in a line: Quantitative High-Throughput drug screen in 47 multiple myeloma cell lines against the NCATS MIPE library collection: ARP1_JJKsccF8 cell viability assay (AID 1918928; note: nearly all actives have a fitted effect of over 40% in size; note: potency is the fitted concentration of half-maximal effect). Put shortly:
as §3

Assay [9] in a line: Quantitative High-Throughput drug screen in 47 multiple myeloma cell lines against the NCATS MIPE library collection: EJM_DSMZ cell viability assay (AID 1918926; note: nearly all actives have a fitted effect of over 30% in size; note: potency is the fitted concentration of half-maximal effect). Put shortly:
as §1

The nature of assay [10]: Quantitative High-Throughput drug screen in 47 multiple myeloma cell lines against the NCATS MIPE library collection: Delta47_JCRB cell viability assay (AID 1918925; note: nearly all actives have a fitted effect of over 45% in size; note: potency is the fitted concentration of half-maximal effect). Put shortly: as §1
Assay [11] addresses Luciferin 4-monooxygenase (Photinus pyralis) (UniProt P08659). Put plainly: Primary firefly luciferase (FLuc) qHTS assay for identification of artifact compounds. (AID 1845220). Note: series mostly up to about 54 µM; nearly all actives have a fitted effect of over 60% in size. Put shortly: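 Titrated compounds were incubated 15 min at RT, protected from light, with luciferin and ATP at 10 uM; reaction started with 10 nM FLuc, luminescence imaged at 5 min, and concentration-response fitted by Hill equation.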

Assay [12] deals with Nanoluciferase (engineered Oplophorus gracilirostris luciferase). Put plainly: Primary Nanoluciferase (NLuc) qHTS assay for identification of artifact compounds. (AID 1845222).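 Note: NLuc secreted into diluted conditioned medium of S16 cells; series mostly up to about 54 µM.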 Summed up:
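qHTS format, against NLuc in S16 cell-conditioned medium. Nano-Glo substrate 1:100 was added after 15 min at room temperature. Luminescence was taken after a further 5 min.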

Assay [13] can be described thus: Primary redox qHTS assay for identification of artifact compounds. (AID 1845223). Put shortly: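 Amplex Red (25 uM) and HRP (250 mU/mL) in HBSS, with compounds for 15 min, then 250 uM DTT for 30 min, room temperature, dark. Fluorescence 525/598 nm read; normalized to DMSO and 10 uM DA3003; Hill fit.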
The nature of assay [14]: Primary fluorescence-based thiol-reactive (MSTI) qHTS assay for identification of artifact compounds. (AID 1845221).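 Note: series mostly up to about 54 µM; thiol-reactive compounds lower the probe fluorescence signal; nearly all actives have a fitted effect of over 65% in size.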 Put shortly:
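Probe: MSTI 4 uM, PBS pH 7.4, 2% DMSO. Incubation 1 h, RT, light-protected. Readout fluorescence 525/598 nm.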

Inconclusive results are not listed. Calls of active or inactive are those of the source. Calls come from the whole dose curve; as a rule, active = well fitted curve in the direction sought with a large enough effect; inconclusive = small, poorly fitted or top-dose-only effect, or another doubt; inactive = no such curve, though single readings can be large; an effect the other way counts as inactive or inconclusive.

Sequence of Glutathione peroxidase 1 (Homo sapiens) (P07203 whole entry, looked up): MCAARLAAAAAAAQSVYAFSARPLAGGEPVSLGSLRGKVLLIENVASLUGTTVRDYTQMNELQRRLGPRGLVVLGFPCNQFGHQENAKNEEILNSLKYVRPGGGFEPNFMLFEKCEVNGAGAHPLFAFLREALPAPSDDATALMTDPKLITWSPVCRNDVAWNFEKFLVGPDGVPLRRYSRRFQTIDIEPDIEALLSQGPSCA

For the compound `C=C[C@@H]1CN2CCC1C[C@H]2[C@H](O)c1ccnc2ccc(OC)cc12` (some centres not stated), the Potency result in [1], in [2], in assay [3], in assay [4], in [5] and in assay [6] was “inactive” throughout.

`C[N+](C)([O-])CCNc1ccc(NCC[N+](C)(C)[O-])c2c1C(=O)c1c(O)ccc(O)c1C2=O`: the Potency result in assay [1], in assay [2], in [7], in assay [3], in [8] and in [5] was “inactive” throughout. The Potency result in assay [6] is “inactive”.

`C[C@@H]1CC[C@@]2(OC1)OC1CC3C4CC=C5CC(O)CCC5(C)C4CCC3(C)C1[C@@H]2C` (some centres not stated): the Potency result in [1], in [2], in assay [7], in [9], in [3] and in assay [8] was “inactive” throughout. Also, the Potency entry in assay [5] and in assay [6] was “inactive” in each case.

Take `c1coc(CNc2ncnc3nc[nH]c23)c1`: the Potency result in assay [1], in assay [2], in assay [10], in assay [9], in assay [3] and in assay [8] was “inactive” throughout. Also, the Potency entry in [4] and in assay [6] was “inactive” each time.

Regarding `COc1cc(C[C@@H](CO)[C@H](CO)Cc2ccc(O)c(OC)c2)ccc1O`, the Potency result in assay [1], in assay [2] and in assay [8] was “inactive” throughout. Also, the figures for the Potency in assay [9], in assay [3] and in assay [4] were 0.264 µM (active), 4.69 µM (active) and 9.35 µM (active), respectively.

In the case of `NC(=O)c1cccc(-c2cccc(OC(=O)NC3CCCCC3)c2)c1`, the Potency entry in assay [1], in assay [2], in [9], in assay [3], in [8] and in assay [4] was “inactive” each time. Moreover, the Potency result in [5] and in assay [6] was “inactive” in each case.

`O=C(CN1C(=O)C2(CCCC2)NC[C@H]1c1cc(F)cc(F)c1)Nc1ccc2c(c1)C[C@@]1(C2)C(=O)Nc2ncccc21`: the Potency entry in assay [1], in assay [2], in assay [7], in assay [9], in [3] and in [8] was “inactive” throughout. The Potency entry in [4] and in assay [5] was “inactive” throughout.

Regarding `CCCNS(=O)(=O)Nc1ncnc(OCCOc2ncc(Br)cn2)c1-c1ccc(Br)cc1`, the Potency result in assay [1], in assay [2], in assay [7], in assay [8], in assay [4] and in assay [6] was “inactive” in each case. In addition, in assay [10], the Potency is 2.64 µM (active).

On to `O=C(NC1CC1)c1cccc(-c2ccc3c(NC(=O)C4CC4)n[nH]c3c2)c1`, for which the Potency entry in assay [1], in [2] and in assay [5] was “inactive” each time. The Potency in assay [7] is 2.09 µM (active); in assay [10] it was 7.43 µM (active); in [8], 14.8 µM (active).

Regarding `C#Cc1cccc(Nc2ncnc3cc(OCCOC)c(OCCO)cc23)c1`, the Potency result in assay [1] and in assay [2] was “inactive” in each case. Moreover, the Potency in assay [7] was 7.43 µM (active); in [10], 1.05 µM (active); in assay [3], 2.35 µM (active); in assay [4] it was 0.418 µM (active); in assay [6], 4.69 µM (active).

Turning to `CC(C)NC[C@@H](C(=O)N1CCN(c2ncnc3c2[C@H](C)C[C@H]3O)CC1)c1ccc(Cl)cc1`, the Potency entry in [1] and in assay [2] was “inactive” each time. Also, the Potency in assay [10] is 0.0935 µM (active); in [9], 16.6 µM (active); in assay [3], 4.18 µM (active); in assay [5] it was 4.18 µM (active).

For the compound `Cn1c(Nc2ccc(C(F)(F)F)cc2)nc2cc(Oc3ccnc(-c4ncc(C(F)(F)F)[nH]4)c3)ccc21`, the Potency entry in assay [1] and in [2] was “inactive” in each case. Further, the Potency in assay [7] was 18.7 µM (active); in assay [10], 0.662 µM (active); in assay [3] it was 9.35 µM (active); in [8], 20.9 µM (active); in [4] it was 16.6 µM (active); in assay [6] it was 16.6 µM (active).

Take `CCCCCCCN(CC)CCCC(O)c1ccc(NS(C)(=O)=O)cc1` (configuration not stated): the Potency result in assay [1], in assay [2], in [7] and in [8] was “inactive” throughout. Moreover, the Potency in assay [3] is 23.5 µM (active); in [4] it was 20.9 µM (active); in assay [6] it was 20.9 µM (active).

As for `N#Cc1c(NC(=O)c2cccc3ccccc23)sc2c1CCCC2`, the Potency entry in assay [1] and in assay [2] was “inactive” in each case. Further, the Potency was 0.209 µM (active) in [7]; 0.418 µM (active) in [10]; 0.118 µM (active) in assay [3]; 0.418 µM (active) in assay [8]; 0.296 µM (active) in assay [4]; 0.296 µM (active) in assay [6].

For the compound `O=c1ccn([C@@H]2O[C@H](CO)[C@H](O)[C@@H]2F)c(=O)[nH]1`, the Potency entry in assay [1], in assay [2], in assay [7], in [8], in assay [4] and in assay [5] was “inactive” in each case. Also, in [6], the Potency entry was “inactive”.

As to `COc1ccc(Nc2nccc(NCCO)n2)cc1`, the Potency entry in assay [1], in assay [2], in assay [9], in [3], in assay [8] and in assay [4] was “inactive” in each case. For the same compound, the Potency result in assay [5] and in assay [6] was “inactive” in each case.

As for `CC(Cc1ccc(O)c(O)c1)(NN)C(=O)O` (configuration not stated), the Potency entry in [1], in [2], in assay [10], in [9], in assay [4] and in assay [5] was “inactive” in each case.

Take `CC(C)c1cnn2c(NCc3ccccc3)cc(NCCCCCCN)nc12`: the Potency entry in [1] and in assay [2] was “inactive” each time. The Potency is 18.7 µM (active) in [7]; 13.2 µM (active) in [9]; 23.5 µM (active) in assay [3]; 16.6 µM (active) in assay [8]; 20.9 µM (active) in [4]; 16.6 µM (active) in assay [6].

Regarding `CC1(C)O[C@@H]2C[C@H]3[C@@H]4CCC5=CC(=O)C=C[C@]5(C)[C@@H]4[C@@H](O)C[C@]3(C)[C@]2(C(=O)CO)O1`, the Potency result in assay [1], in assay [2], in assay [7] and in assay [9] was “inactive” each time. Besides, the values for the Potency in assay [8] and in assay [4] were 0.0372 µM (active) and 0.0053 µM (active), respectively.

As to `CC(C(C)N1CC(=O)NC(=O)C1)N1CC(=O)NC(=O)C1` (configuration not stated), the Potency result in [1], in assay [2], in assay [9] and in assay [5] was “inactive” throughout. The Potency in [3] is 0.332 µM (active).

As to `N#CNC(=NCCCCCCOc1ccc(Cl)cc1)Nc1ccncc1`, the Potency entry in [2] was “inactive”. In addition, the Potency in assay [7] was 20.9 µM (active); in [10], 18.7 µM (active); in [9], 16.6 µM (active); in assay [3], 0.0187 µM (active); in [8], 0.0066 µM (active); in assay [4], 0.0469 µM (active). Moreover, the Potency in assay [5] was 0.0019 µM (active).

Take `c1cc(N[C@@H]2CCNC2)nc(-c2cnc3ccc(-c4cn[nH]c4)cn23)c1`: the Potency was 25.5 µM (active) in assay [2]; 11.8 µM (active) in [7]; 9.35 µM (active) in assay [10]; 13.2 µM (active) in assay [9]; 26.4 µM (active) in [4]; 10.5 µM (active) in [5]. The Potency in [6] is 8.33 µM (active). Also, the Potency entry in [11] and in [13] was “inactive” throughout. The outcome in assay [12] was inactive.

On to `CC(C)n1cnc2c(NCCc3ccc(O)cc3)nc(-c3csc4ccccc34)nc21`, for which the Potency result in assay [2], in assay [11], in assay [14], in assay [13] and in [6] was “inactive” each time. Besides, the call in assay [12] was inactive. The Potency in assay [7] is 20.9 µM (active); in [9], 5.9 µM (active); in assay [8] it was 14.8 µM (active).
